According to PubChem BioAssay AID463173 (ICCB-Longwood Screening Facility, Harvard Medical School, 2010):
Screen size: about 52,000 compounds; about 1,700 (3.3%) were called active. Only a selection was taken, and actives are over-represented in it overall. Values without a mark were called inactive. No stated cut-off is given here; in the data, active means survival mostly below about 52% (no sharp cut-off); inactive means mostly above about 56%.

test system: Wild type; test: S. aureus survival, RN4220 and DeltatarO strains – OD600, teichoic acid synthesis inhibitors, primary screen (AID 463173); conditions: S. aureus RN4220 wild type/DeltatarO growth, OD600, 18 h, stronger effect = lower value, screened at 18.75 µg/mL (by protocol)

**Q.** How did the survival turn out when `O=C(Cc1ccc(F)cc1)NCCc1csc(-c2cccc(F)c2)n1` was run?
**A.** The survival was 69%.

**Q.** With `C=CCC(CC=C)(CNC(=O)C(=O)Nc1ccc(Br)cc1)c1ccc(OC)c(OC)c1` as the compound, how does the survival read?
**A.** The survival was 90%.

**Q.** For `CCc1ccc(NC(=O)Cn2c(=O)n(CCCC(=O)NCc3ccccc3Cl)c(=O)c3ccccc32)cc1`, which survival is on record?
**A.** The survival was 136%.

**Q.** With `CCN(C(=O)c1cc2c(Cl)nc3ccccc3c2s1)c1cccc(Cl)c1` as the compound, how does the survival read?
**A.** Its survival is 76%.

**Q.** How did the survival turn out when `CCc1ccc(NS(=O)(=O)c2ccc3[nH]cc(C(=O)N(C)Cc4ccco4)c(=O)c3c2)cc1` was run?
**A.** The survival was 85%.

**Q.** With `CCOC(=O)c1ccc2ncc(C(=O)OCC)c(Nc3ccc(C)c(Br)c3)c2c1` as the compound, how does the survival read?
**A.** The survival was 72%.

**Q.** `CCOc1ccc(NCc2n[nH]c(=S)n2-c2ccc(C)cc2)cc1` was tested. Which survival did it give?
**A.** The survival was 122%.

**Q.** Which survival does the source give for `Oc1cc2ccsc2c2ccccc12` here?
**A.** Its survival is 18% (active).

**Q.** How did the survival turn out when `Cc1cccc(OCCCC(=O)Nc2sc3c(c2C(N)=O)CCC(C)C3)c1` (centres undefined) was run?
**A.** Its survival is 88%.

**Q.** `Cc1ccc2nc(-c3ccc(Cl)c(NC(=O)c4ccc(Br)o4)c3)oc2c1` was tested. Which survival did it give?
**A.** Its survival is 69%.

**Q.** Which survival does the source give for `CC(C)c1cnc2c(c1SCC(=O)NC(C)(C)C)c(=O)n(C)c(=O)n2C` here?
**A.** Its survival is 80%.

**Q.** `O=C(Nc1nnc(S(=O)(=O)N2CCCc3ccccc32)s1)c1cccc(Cl)c1` was tested. Which survival did it give?
**A.** The survival was 6% (active).

**Q.** For `COc1cc(NC(=O)Cn2c(-c3ccccc3)cc(C(C)=O)c2C)cc(OC)c1`, which survival is on record?
**A.** Its survival is 92%.

**Q.** `CC1CCc2c(sc(NC(=O)c3ccccc3)c2C(=O)Nc2ccccc2)C1` (centres undefined) was tested. Which survival did it give?
**A.** Its survival is 64%.

**Q.** `Cc1ccc2c(c1C)NC(=O)CC2c1ccc(Cl)cc1Cl` (centres undefined) was tested. Which survival did it give?
**A.** Its survival is 1% (active).

**Q.** How did the survival turn out when `Cc1ccccc1CNC(=O)Cn1ncn2nc(-c3cccs3)cc2c1=O` was run?
**A.** The survival was 120%.

**Q.** With `COc1ccccc1Cn1cc(C(=O)c2ccc(C)cc2)c(=O)c2cc3c(cc21)OCCO3` as the compound, how does the survival read?
**A.** Its survival is 83%.

**Q.** `CCOc1ccc(CN2C(=O)c3ccccc3Sc3ccc(C(=O)NC)cc32)cc1` was tested. Which survival did it give?
**A.** The survival was 78%.

**Q.** `O=C(NCc1ccc(F)cc1)c1ccc2oc(=O)n(Cc3ccccc3)c2c1` was tested. Which survival did it give?
**A.** Its survival is -4% (active).

**Q.** For `Cc1nc(SCC(=O)OC(C)(C)C)c2c3c(sc2n1)CCCC3`, which survival is on record?
**A.** Its survival is 15% (active).

**Q.** With `O=[N+]([O-])c1cc(-c2nc(-c3ccccn3)no2)ccc1NCc1ccccc1` as the compound, how does the survival read?
**A.** Its survival is 73%.

**Q.** `CCOC(=O)c1c(C)oc2nc(C)nc(Nc3ccc(C)c(Cl)c3)c12` was tested. Which survival did it give?
**A.** The survival was 80%.

**Q.** For `COc1ccc(CNC(=O)c2ccc(CS(=O)Cc3ccccc3Cl)o2)cc1` (centres undefined), which survival is on record?
**A.** The survival was 95%.

**Q.** For `CCSc1nnc2n(-c3ccccc3)c(=O)c3c4c(sc3n12)CCCC4`, which survival is on record?
**A.** Its survival is 108%.

**Q.** How did the survival turn out when `CCc1ccc(NCc2cc3ccc(OC)cc3n(CC(=O)Nc3ccccc3C)c2=O)cc1` was run?
**A.** Its survival is 84%.

**Q.** With `CCCNC(=O)c1c(NC(=O)c2ccccc2)sc2c1CCC(C(C)(C)C)C2` (centres undefined) as the compound, how does the survival read?
**A.** Its survival is 2% (active).

**Q.** With `CCOc1ccc(NC(=O)CSc2nnc(-c3ccc(C)cc3)c(-c3ccc(C)cc3)n2)cc1` as the compound, how does the survival read?
**A.** Its survival is 115%.

**Q.** `CCc1ccc(Nc2ncnc3sc4c(c23)CCCC4)cc1` was tested. Which survival did it give?
**A.** The survival was 68%.

**Q.** Which survival does the source give for `Cc1cc(C)n(-c2nc3ccccc3nc2Nc2ccc(Cl)cc2Cl)n1` here?
**A.** The survival was 86%.
